Several values for one entry are separate records, joined by “and”; a condition that tells them apart may be missing. Equal values may be shown once. Inconclusive results are not listed. A call without a number means that no potency is given here. More than one record can exist for a structure, and the calls need not agree. Activity calls are given as the source filed them. Unless noted, calls come from the whole dose curve; as a rule, active = well fitted curve in the direction sought with a large enough effect in the repeat runs; inconclusive = weak or mixed curves; inactive = no such curve, though single readings can be large; an effect the other way counts as inactive or inconclusive.
Key:
[1] = qHTS assay to identify small molecule agonists of the peroxisome proliferator-activated receptor delta (PPARd) signaling pathway - cell viability counter screen (AID 743211); note: nearly all actives have a fitted effect of over 55% in size; note: potency is the fitted concentration of half-maximal effect
Summary of the method: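 qHTS cell viability: PPARd-bla HEK293H; 17 h cpd, 37C; CellTiter-Glo, luminescence at 30 min RT.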

[2] = target: Peroxisome proliferator-activated receptor delta (Homo sapiens) (UniProt Q03181); test: qHTS assay to identify small molecule agonists of the peroxisome proliferator-activated receptor delta (PPARd) signaling pathway (AID 743212; calls by dose curve)
Summary of the method: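 A PPARd-bla HEK293H line with beta-lactamase under an Upstream Activator Sequence is treated with compounds at 37 C. Substrate loading for 2 h at room temperature precedes the fluorescence measurement.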

[3] = qHTS assay to identify small molecule antagonists of the peroxisome proliferator-activated receptor delta (PPARd) signaling pathway - cell viability counter screen (AID 743213); note: nearly all actives have a fitted effect of over 50% in size; note: potency is the fitted concentration of half-maximal effect
Summary of the method: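 Same-well viability: cells pre-incubated 5 h, dosed with compound plus 300 nM L165041, kept 17 h at 37 C, FRET substrate 2 h RT, then CellTiter-Glo 30 min RT and luminescence.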

[4] = target: Peroxisome proliferator-activated receptor delta (Homo sapiens) (UniProt Q03181); test: qHTS assay to identify small molecule antagonists of the peroxisome proliferator-activated receptor delta (PPARd) signaling pathway (AID 743215; active = well fitted inhibition curve with a large enough effect in the signal ratio in the repeat runs, not every such curve was filed as active; the % refers to the signal ratio;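 note: cells stimulated with agonist L165041 at 300 nM final during compound exposure; series mostly up to about 62 µM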)
Summary of the method: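 PPARd-bla HEK293H cells (UAS-bla reporter) preincubated 5 h, then given compound plus 300 nM final L165041 agonist for 17 h at 37 C. Beta-lactamase activity read by LiveBLAzer B/G FRET substrate fluorescence after 2 h at room temperature.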

[5] = qHTS assay to identify small molecule antagonists of the farnesoid-X-receptor (FXR) signaling pathway - cell viability counter screen (AID 743221; active = well fitted cell-killing curve with a large enough effect in the repeat runs, not every such curve was filed as active; note: nearly all actives have a fitted effect of over 50% in size; note: potency is the fitted concentration of half-maximal effect)
Summary of the method: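 After a 5 h settling period, FXR-bla HEK 293T cells receive compound and chenodeoxycholic acid (50 uM final) and incubate 16 h at 37 C; CellTiter-Glo luminescence, read after 30 min at room temperature, reports cell viability.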

[6] = target: Vitamin D3 receptor (Homo sapiens) (UniProt P11473); test: qHTS assay to identify small molecule agonists of the vitamin D receptor (VDR) signaling pathway (AID 743222; calls by dose curve)
Summary of the method: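 VDR-bla cells plated 4 h at 37 C, then exposed to compounds for 16 h at 37 C. Beta-lactamase reporter activity measured by fluorescence after 2 h room-temperature loading with LiveBLAzer B/G FRET substrate.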

[7] = target: Vitamin D3 receptor (Homo sapiens) (UniProt P11473); test: qHTS assay to identify small molecule antagonists of the vitamin D receptor (VDR) signaling pathway (AID 743223; active = well fitted inhibition curve with a large enough effect in the signal ratio in the repeat runs, not every such curve was filed as active; the % refers to the signal ratio; note: potency is the fitted concentration of half-maximal effect)
Summary of the method: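 Reporter line VDR-bla; stimulus 1alpha,25-(OH)2 vitamin D3, 3 nM final; compound co-addition, 16 h 37C/5% CO2; LiveBLAzer B/G substrate 2 h RT; fluorescence intensity.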

[8] = qHTS assay to identify small molecule agonists of the vitamin D receptor (VDR) signaling pathway - cell viability counter screen (AID 743224); note: nearly all actives have a fitted effect of over 50% in size; note: potency is the fitted concentration of half-maximal effect
Summary of the method: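 VDR-bla cells, 4 h after plating, exposed to compounds for 16 h at 37C; viability then read in the same wells as CellTiter-Glo luminescence after 30 min at room temperature, following the bla FRET read.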

[9] = qHTS assay to identify small molecule agonists of the NFkB signaling pathway - cell viability counter screen (AID 1159515; calls by dose curve; note: nearly all actives have a fitted effect of over 55% in size; note: potency is the fitted concentration of half-maximal effect)
Summary of the method: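 NFkB-bla ME-180 cells, 2,000/well, plated overnight at 37 C; compound added for 5 hr at 37 C. Viability read in the same wells as the bla reporter, by CellTiter-Glo luminescence after 30 min at room temperature.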

[10] = qHTS assay to identify small molecule agonists of the endoplasmic reticulum stress response signaling pathway - cell viability counter screen (AID 1159517; calls by dose curve; note: nearly all actives have a fitted effect of over 50% in size; note: potency is the fitted concentration of half-maximal effect)
Summary of the method: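 CellTiter-Glo was added to wells already read for beta-lactamase FRET, and luminescence was recorded 30 min later. Cells: ESRE-bla HeLa, 1,500 per well, compound exposure 5 hr at 37 C.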

[11] = qHTS assay to identify small molecule antagonists of the retinoid-related orphan receptor gamma (ROR-gamma) signaling pathway - cell viability counter screen (AID 1159520); note: nearly all actives have a fitted effect of over 50% in size; note: potency is the fitted concentration of half-maximal effect
Summary of the method: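 Tet-on ROR gamma CHO cells (1,000/well) were plated 4 hr, given compounds in DMSO for 2 hr at 37 C, then induced with 1 uM final doxycycline for 16 hr. Viability was read as ATP by CellTiter-Glo luminescence after 30 min.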

[12] = target: Nuclear receptor ROR-gamma (Homo sapiens) (UniProt P51449); test: qHTS assay to identify small molecule antagonists of the retinoid-related orphan receptor gamma (ROR-gamma) signaling pathway (AID 1159521; note: nearly all actives have a fitted effect of over 50% in size; note: potency is the fitted concentration of half-maximal effect)
Summary of the method: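 Decreased RORE-driven luciferase luminescence indicates antagonism. Tet-on RORγ CHO cells received compound, then 1 uM final doxycycline 2 h later; signal read after 16 h incubation.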

[13] = qHTS assay to identify small molecule agonists of the AP-1 signaling pathway - cell viability counter screen (AID 1159525; calls by dose curve; note: nearly all actives have a fitted effect of over 55% in size; note: potency is the fitted concentration of half-maximal effect)
Summary of the method: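 ME-180 AP-1-bla, 2500 cells/well, Opti-MEM + 0.5% dialyzed FBS; overnight 37 °C; cpd 15-pt titration, 5 h 37 °C; CellTiter-Glo 30 min RT; luminescence read; normalised to TOAB and DMSO controls.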

[14] = qHTS assay to identify small molecule agonists of the farnesoid-X-receptor (FXR) signaling pathway - cell viability counter screen (AID 743218); note: nearly all actives have a fitted effect of over 45% in size; note: potency is the fitted concentration of half-maximal effect
Summary of the method: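 FXR-UAS-bla HEK 293T cells exposed to compounds for 16 h at 37C. Cytotoxicity read in the same wells by CellTiter-Glo luminescence after 30 min at room temperature, following the beta-lactamase FRET read.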

[15] = qHTS assay to identify small molecule agonists of the AP-1 signaling pathway (AID 1159526; calls by dose curve; note: potency is the fitted concentration of half-maximal effect)
[16] = target: Bile acid receptor (Homo sapiens) (UniProt Q96RI1); test: qHTS assay to identify small molecule antagonists of the farnesoid-X-receptor (FXR) signaling pathway (AID 743217; active = well fitted inhibition curve with a large enough effect in the signal ratio in the repeat runs, not every such curve was filed as active; the % refers to the signal ratio)
Summary of the method: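 FXR-UAS-bla HEK 293T cells (beta-lactamase reporter) given compound plus chenodeoxycholic acid (50 uM final), 16 h at 37C. LiveBLAzer B/G FRET substrate added for 2 h at room temperature; fluorescence read.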

[17] = target: Bile acid receptor (Homo sapiens) (UniProt Q96RI1); test: qHTS assay to identify small molecule agonists of the farnesoid-X-receptor (FXR) signaling pathway (AID 743220; active = well fitted activation curve with a large enough effect in the signal ratio in the repeat runs, not every such curve was filed as active; the % refers to the signal ratio)
Summary of the method: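 Beta-lactamase reporter under UAS control in GeneBLAzer FXR HEK 293T cells (5000/well) measured with LiveBLAzer FRET substrate after 2 h at room temperature. Compound exposure lasted 16 h at 37C.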

[18] = qHTS assay to identify small molecule agonists of the endoplasmic reticulum stress response signaling pathway (AID 1159516; active = well fitted activation curve with a large enough effect in the signal ratio in the repeat runs, not every such curve was filed as active; the % refers to the signal ratio)
Summary of the method: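 CellSensor ESRE-bla HeLa cells, 1,500 per well, plated overnight, then exposed to compounds for 5 hr at 37 C. Beta-lactamase reporter read with LiveBLAzer B/G FRET substrate after 2 hr at room temperature, 405 nm excitation, 460 and 530 nm emission.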

[19] = target: Retinoic acid receptor RXR-alpha (Homo sapiens) (UniProt P19793); test: qHTS assay to identify small molecule agonists of the RXR signaling pathway (AID 1159527; calls by dose curve; note: nearly all actives have a fitted effect of over 35% in size)
Summary of the method: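 16 hr incubation of compound-treated RXR-alpha-UAS-bla HEK 293T cells (2% charcoal-stripped FBS, 37 C) preceded a 2 hr room-temperature LiveBLAzer FRET substrate step and blue/green fluorescence measurement.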

[20] = qHTS assay to identify small molecule antagonists of the vitamin D receptor (VDR) signaling pathway - cell viability counter screen (AID 743225); note: nearly all actives have a fitted effect of over 50% in size; note: potency is the fitted concentration of half-maximal effect
Summary of the method: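 Parallel cytotoxicity test: VDR-UAS-bla HEK 293T, 3 nM (final) 1-alpha,25-dihydroxyvitamin D3 with test compound, 16 h, 37C. Endpoint is CellTiter-Glo luminescence in the same wells.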

Chain of Peroxisome proliferator-activated receptor delta (Homo sapiens) (Q03181 whole entry, looked up): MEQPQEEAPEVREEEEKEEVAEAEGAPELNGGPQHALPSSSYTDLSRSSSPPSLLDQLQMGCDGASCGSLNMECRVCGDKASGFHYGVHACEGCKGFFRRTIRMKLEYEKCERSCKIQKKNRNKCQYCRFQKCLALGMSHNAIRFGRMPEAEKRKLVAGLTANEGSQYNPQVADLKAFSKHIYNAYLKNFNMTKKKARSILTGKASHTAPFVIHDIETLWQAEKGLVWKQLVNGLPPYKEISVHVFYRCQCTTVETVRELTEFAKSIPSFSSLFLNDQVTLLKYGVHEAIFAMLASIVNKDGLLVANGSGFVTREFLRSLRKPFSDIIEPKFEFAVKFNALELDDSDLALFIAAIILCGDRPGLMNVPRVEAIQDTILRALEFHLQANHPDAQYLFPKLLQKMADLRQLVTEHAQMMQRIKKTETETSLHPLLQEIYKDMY
Chain of Vitamin D3 receptor (Homo sapiens) (P11473 whole entry, looked up): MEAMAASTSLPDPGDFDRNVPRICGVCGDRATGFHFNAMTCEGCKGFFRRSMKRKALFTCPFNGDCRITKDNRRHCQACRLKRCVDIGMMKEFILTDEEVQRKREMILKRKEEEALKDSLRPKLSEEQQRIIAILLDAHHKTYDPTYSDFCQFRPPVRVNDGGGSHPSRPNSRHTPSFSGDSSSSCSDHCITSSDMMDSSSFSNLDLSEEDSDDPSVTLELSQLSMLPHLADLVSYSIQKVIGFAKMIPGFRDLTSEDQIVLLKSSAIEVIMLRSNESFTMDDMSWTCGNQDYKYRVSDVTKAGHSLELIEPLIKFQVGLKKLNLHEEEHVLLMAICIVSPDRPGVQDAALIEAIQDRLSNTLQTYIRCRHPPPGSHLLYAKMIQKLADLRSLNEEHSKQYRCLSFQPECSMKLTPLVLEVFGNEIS
Chain of Bile acid receptor (Homo sapiens) (Q96RI1 whole entry, looked up): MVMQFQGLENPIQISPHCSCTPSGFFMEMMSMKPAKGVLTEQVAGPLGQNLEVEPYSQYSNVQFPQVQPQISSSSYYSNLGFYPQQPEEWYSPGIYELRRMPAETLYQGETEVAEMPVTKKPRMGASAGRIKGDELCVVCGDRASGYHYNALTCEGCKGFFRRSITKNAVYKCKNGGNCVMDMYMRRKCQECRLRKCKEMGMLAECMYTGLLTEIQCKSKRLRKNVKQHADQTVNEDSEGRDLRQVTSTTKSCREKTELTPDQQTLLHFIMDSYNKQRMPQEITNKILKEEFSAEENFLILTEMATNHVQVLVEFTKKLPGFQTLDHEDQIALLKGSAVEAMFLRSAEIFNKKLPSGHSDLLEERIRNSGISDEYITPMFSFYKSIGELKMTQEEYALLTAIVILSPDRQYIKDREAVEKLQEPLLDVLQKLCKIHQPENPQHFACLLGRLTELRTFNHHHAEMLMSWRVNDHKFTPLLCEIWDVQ
Chain of Retinoic acid receptor RXR-alpha (Homo sapiens) (P19793 whole entry, looked up): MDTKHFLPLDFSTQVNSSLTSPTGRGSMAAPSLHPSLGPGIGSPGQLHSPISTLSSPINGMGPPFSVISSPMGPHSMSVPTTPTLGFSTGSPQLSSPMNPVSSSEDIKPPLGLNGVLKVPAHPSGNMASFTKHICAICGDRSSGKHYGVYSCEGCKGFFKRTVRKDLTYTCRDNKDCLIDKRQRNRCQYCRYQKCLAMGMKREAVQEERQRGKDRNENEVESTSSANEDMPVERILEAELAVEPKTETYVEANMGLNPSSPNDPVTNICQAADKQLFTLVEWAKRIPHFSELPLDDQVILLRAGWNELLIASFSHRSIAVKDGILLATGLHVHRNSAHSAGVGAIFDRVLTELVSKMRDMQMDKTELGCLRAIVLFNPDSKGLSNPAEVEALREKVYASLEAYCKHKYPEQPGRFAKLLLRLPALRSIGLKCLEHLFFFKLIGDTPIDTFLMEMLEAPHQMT

| Compound | Potency [1] | Potency [2] | Potency [3] | Potency [4] | Potency [5] | Potency [6] | Potency [7] | Potency [8] | Potency [9] | Potency [10] | Potency [11] | Potency [12] | Potency [13] | Potency [14] | Potency [15] | Potency [16] | Potency [17] | outcome [18] | Potency [19] | Potency [20] |
| --- | --- | --- | --- | --- | --- | --- | --- | --- | --- | --- | --- | --- | --- | --- | --- | --- | --- | --- | --- | --- |
| CC(C)CCCCCCc1ccc(O)cc1 | 35.3 µM (active) | inactive | 39.6 µM (active) and 43.6 µM (active) | inactive | 22.3 µM (active) and 49 µM (active) | inactive | 22.3 µM (active) and 43.6 µM (active) | 19.8 µM (active) and 30.9 µM (active) | 39.6 µM (active) and 38.9 µM (active) | 35.3 µM (active) and 54.9 µM (active) | 24.8 µM (active) | 2.48 µM (active) | 25 µM (active) and 49 µM (active) |  |  |  |  |  |  |  |
| c1ccc2c(c1)-c1cccc3c1c-2cc1ccccc13 | inactive |  | inactive | inactive | inactive |  |  | inactive | inactive | inactive | 53.2 µM (active) |  |  | inactive | 17 µM (active) and 38.9 µM (active) |  |  |  |  |  |
| c1cnc2cc3c(cc2n1)C1CNCC3C1 | inactive | inactive | inactive | inactive | inactive | inactive |  | inactive |  | inactive | inactive | inactive | inactive | inactive | inactive | inactive | inactive | inactive | inactive |  |
| CCCCCC(=O)O[C@]1(C(C)=O)CC[C@H]2[C@@H]3CCC4=CC(=O)CC[C@]4(C)[C@H]3CC[C@@]21C | 48.6 µM (active) and 29.8 µM (active) |  |  |  |  |  |  | 43.4 µM (active) and inactive | inactive | inactive | 60.7 µM (active) |  | inactive | 43.4 µM (active) | inactive |  |  |  |  | 43.4 µM (active) and 23.9 µM (active) |
| Nc1nc2ccccc2[nH]1 | inactive |  | inactive |  | inactive | inactive | inactive | inactive | inactive | inactive | inactive |  | inactive | inactive |  | inactive | inactive |  | inactive | inactive |
| Cc1cccc2n[nH]nc12 | inactive | inactive | inactive | inactive | inactive | inactive | inactive | inactive | inactive | inactive | inactive |  | inactive | inactive | inactive |  |  |  | inactive | inactive |
| Nc1nc(=S)c2[nH]cnc2[nH]1 | inactive |  |  |  | inactive |  |  | 1.74 µM (active) and 3.35 µM (active) | inactive | inactive |  | 26.6 µM (active) and inactive | inactive | inactive | inactive |  |  |  |  |  |
| CN(C)c1ccc(C(=C2C=CC(=[N+](C)C)C=C2)c2ccccc2)cc1 | 347 nM (active) and 1.33 µM (active) |  | 490 nM (active) and 3.35 µM (active) |  | 617 nM (active) and 1.5 µM (active) |  |  | 219 nM (active) and 2.11 µM (active) | 3.09 µM (active) and 10.7 µM (active) | 27.5 µM (active) | 5.45 µM (active) and 4.22 µM (active) and 10.6 µM (active) |  | 13.8 µM (active) and 23.9 µM (active) and 10.7 µM (active) | 437 nM (active) and 2.37 µM (active) | 848 nM (active) |  |  |  |  | 490 nM (active) and 3.38 µM (active) |
| CC1COc2c(N3CCN(C)CC3)c(F)cc3c(=O)c(C(=O)O)cn1c23 (stereo not given) | inactive | inactive | inactive | inactive | inactive | inactive | inactive | inactive |  | inactive | inactive | inactive | inactive | inactive | inactive | inactive | inactive | inactive | inactive | inactive |
| CCOc1ccccc1C(N)=O | inactive | inactive | inactive | inactive | inactive | inactive | inactive | inactive |  | inactive | inactive | inactive | inactive | inactive | inactive | inactive | inactive | inactive | inactive |  |
| CCCCC(CC)COC(=O)CC(C(=O)OCC(CC)CCCC)S(=O)(=O)O (stereo not given) | 37.4 µM (active) and 24.5 µM (active) |  | 15.5 µM (active) | inactive | 43.6 µM (active) | inactive | inactive | 42 µM (active) and 43.6 µM (active) | 47.1 µM (active) and 49 µM (active) |  | inactive | inactive | 42 µM (active) and 49 µM (active) | 52.9 µM (active) and 43.6 µM (active) |  |  |  |  |  | 21.1 µM (active) and 15.5 µM (active) |
